± gives the standard deviation.
What was measured:
Settings in all cases: modulator concentration 10 µM
[1] = test system: RAW-Dual (murine macrophage reporter line); assay: NF-kB reporter (SEAP) activity fold change vs agonist alone; higher = enhanced NF-kB activity
In short: (§1)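 RAW-Dual murine macrophage reporter cells were plated at 50 000 per well in 384-well plates, pin-transferred compound to 10 μM final, and pre-incubated for 1 hour at 37 °C before a PRR agonist was added and the cells incubated overnight. NF-κB activity was read from supernatant SEAP with QUANTI-Blue at 620 nm absorbance, and IRF activity from Lucia luciferase with QUANTI-Luc by luminescence. Each signal was expressed as fold change by dividing by the mean agonist-only control on the same plate. Two replicate plates were averaged, with errors obtained by propagation.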

[2] = test system: RAW-Dual (murine macrophage reporter line); assay: IRF reporter (Lucia luciferase) activity fold change vs agonist alone; higher = enhanced IRF activity
In short: as §1

[3] = test system: RAW-Dual (murine macrophage reporter line); assay: viability score (confluency relative to resting cells, overnight) (fraction); higher = more viable, active = viable (0.7 or more)
In short: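 A compound met the cutoff when both of two confluency masks exceeded 70% of resting cells. Those masks were made with IncuCyte software from IncuCyte images of RAW-Dual macrophages treated overnight at 10 μM final. This is the basis of the viability score, which is confluency relative to resting cells.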

[4] = agonist: CpG ODN 1826 0.5 ug/mL

| Compound | NF-kB reporter [1, 4] | NF-kB reporter ([1]; agonist: LPS 0.1 ug/mL) | NF-kB reporter ([1]; agonist: MPLA […]) | IRF reporter ([2]; agonist: 3'3'-cGAMP 10 ug/mL) | IRF reporter ([2]; agonist: LPS 0.1 ug/mL) | IRF reporter ([2]; agonist: MPLA […]) | viability score [3] |
| --- | --- | --- | --- | --- | --- | --- | --- |
| CN1CCN(c2nc(C3=C(c4c[nH]c5ccccc45)C(=O)NC3=O)c3ccccc3n2)CC1 | 0.748 ± 0.034 | 0.961 ± 0.081 | 1.21 ± 0.071 | 0.798 ± 0.041 | 1.14 ± 0.24 | 1.17 ± 0.32 | 0.988 (active) |
| CC1=CCCC(=O)C2CC(C)(C)C2CC1 (configuration not stated) | 0.95 ± 0.13 | 0.857 ± 0.11 | 0.89 ± 0.083 | 0.876 ± 0.031 | 1.05 ± 0.15 | 1.05 ± 0.3 | 1.05 (active) |
| CC(C)(C)c1ccc(C(=O)CCCN2CCC(OC(c3ccccc3)c3ccccc3)CC2)cc1 | 0.99 ± 0.25 | 1.05 ± 0.081 | 1.02 ± 0.073 | 0.646 ± 0.024 | 1.18 ± 0.23 | 1.21 ± 0.13 | 1 (active) |
| O=C(NN=Cc1ccccc1C(F)(F)F)c1ccc(=O)[nH]n1 | 0.764 ± 0.062 | 0.877 ± 0.052 | 1.08 ± 0.098 | 0.964 ± 0.052 | 1.23 ± 0.08 | 1.28 ± 0.12 | 0.999 (active) |
| Nc1nc(NC2CC2)c2ncn([C@H]3C=C[C@@H](CO)C3)c2n1 [Prestw-1512] | 1.12 ± 0.18 | 1.18 ± 0.11 | 1.02 ± 0.087 | 0.935 ± 0.031 | 1.01 ± 0.21 | 1.12 ± 0.19 | 0.974 (active) |
| Clc1ccc(Cn2c(CN3CCCC3)nc3ccccc32)cc1 [Prestw-227] | 0.369 ± 0.076 | 1.12 ± 0.1 | 1.06 ± 0.14 | 0.682 ± 0.038 | 1.07 ± 0.1 | 1.37 ± 0.18 | 0.787 (active) |
| Cc1ccccc1C(=O)Nc1nc(C(C)(C)C)cs1 | 0.519 ± 0.056 | 0.997 ± 0.047 | 1.12 ± 0.11 | 0.777 ± 0.047 | 1.23 ± 0.13 | 1.35 ± 0.13 | 1 (active) |
| Cc1cc(C)n(-c2ccc(=O)n(CCNS(=O)(=O)c3ccccc3F)n2)n1 | 1.08 ± 0.09 | 1.08 ± 0.086 | 0.937 ± 0.049 | 1.01 ± 0.059 | 1.2 ± 0.081 | 1.13 ± 0.11 | 1 (active) |
| O=C1C=C(c2c(O)ccc3ccccc23)c2ccccc2C1=O | 1.19 ± 0.21 | 0.399 ± 0.055 | 1.66 ± 0.19 | 0.0196 ± 0.0013 | 1.44 ± 0.18 | 0.656 ± 0.074 | 0.556 (inactive) |
| Cc1sccc1-c1csc(Nc2cccnc2)n1.Cl | 0.603 ± 0.028 | 0.918 ± 0.075 | 1.16 ± 0.21 | 0.6 ± 0.029 | 1.19 ± 0.23 | 1.62 ± 0.53 | 0.902 (active) |
| Br.Fc1ccc(-c2csc(Nc3ccc4c(c3)OCO4)n2)cc1 | 0.871 ± 0.076 | 0.946 ± 0.066 | 1.02 ± 0.038 | 0.315 ± 0.022 | 1.03 ± 0.076 | 1.29 ± 0.12 | 0.999 (active) |
| OCCOCCN1CCN(C(c2ccccc2)c2ccc(Cl)cc2)CC1 (configuration not stated) [Prestw-133] | 1.07 ± 0.083 | 0.934 ± 0.071 | 1.07 ± 0.11 | 0.763 ± 0.024 | 1 ± 0.14 | 1.01 ± 0.21 | 1.04 (active) |
| CCCCOC(=O)C1=C(C)NC2=C(C(=O)CCC2)C1c1cccc(C(F)(F)F)c1 (configuration not stated) | 0.981 ± 0.1 | 1.01 ± 0.057 | 0.939 ± 0.058 | 0.993 ± 0.025 | 1.56 ± 0.28 | 1.15 ± 0.17 | 1.01 (active) |
| Nc1ncn([C@H]2C[C@H](O)[C@@H](CO)O2)c(=O)n1 | 1.3 ± 0.11 | 0.995 ± 0.054 | 1.15 ± 0.061 | 1.84 ± 0.32 | 1.09 ± 0.048 | 1.39 ± 0.27 | 0.963 (active) |
| O=C(CCCCCN1C(=O)c2cccc3cccc(c23)C1=O)NO | 1.71 ± 0.32 | 1.43 ± 0.12 | 4.2 ± 0.32 | 0.062 ± 0.0017 | 0.581 ± 0.061 | 0.632 ± 0.12 | 0.536 (inactive) |
| COc1ccc(CCNc2nnc(Cc3ccc(Cl)cc3)c(=O)[nH]2)cc1OC | 0.928 ± 0.068 | 1.1 ± 0.089 | 0.877 ± 0.11 | 0.977 ± 0.05 | 1.07 ± 0.065 | 1.04 ± 0.08 | 1.02 (active) |
| CCOC(=O)C1=C(C)NC(=S)NC1c1cccc(C)c1 (configuration not stated) | 0.93 ± 0.097 | 1.09 ± 0.097 | 1.05 ± 0.037 | 0.712 ± 0.17 | 0.944 ± 0.045 | 0.835 ± 0.057 | 0.975 (active) |
| CCOCC(=O)Nc1nc2c(C(F)(F)F)cccc2s1 | 1.16 ± 0.067 | 0.964 ± 0.11 | 1.06 ± 0.052 | 0.969 ± 0.039 | 1.04 ± 0.048 | 1.03 ± 0.14 | 0.989 (active) |
| NS(=O)(=O)c1ccc2c(c1)CCCC2 | 0.512 ± 0.11 | 0.806 ± 0.22 | 0.661 ± 0.15 | 0.932 ± 0.057 | 0.925 ± 0.073 | 0.957 ± 0.3 | 0.863 (active) |
| CC(C)(C)C(=O)Oc1ccc(S(=O)(=O)Nc2ccccc2C(=O)NCC(=O)O)cc1 | 0.755 ± 0.05 | 1.07 ± 0.086 | 1.18 ± 0.063 | 1.1 ± 0.064 | 1.09 ± 0.26 | 1.38 ± 0.47 | 0.972 (active) |
| O=C(NC1CCOCC1)N1CCOC(c2cc(Cl)cc(Cl)c2)C1 (configuration not stated) | 0.83 ± 0.036 | 1.05 ± 0.083 | 1.09 ± 0.06 | 0.971 ± 0.045 | 1.35 ± 0.27 | 1.54 ± 0.52 | 0.968 (active) |
| COC(=O)C1=C(C)NC(C)=C(C(=O)OCCN(C)Cc2ccccc2)C1c1cccc([N+](=O)[O-])c1 (configuration not stated) | 0.317 ± 0.079 | 0.753 ± 0.06 | 0.72 ± 0.05 | 0.324 ± 0.028 | 1.14 ± 0.24 | 1.15 ± 0.12 | 0.982 (active) |
| Cc1ccc(Sc2ccccc2N2CCNCC2)c(C)c1 | 0.415 ± 0.1 | 1.22 ± 0.065 | 2.11 ± 0.33 | 0.462 ± 0.015 | 2.25 ± 0.3 | 2.42 ± 0.23 | 0.622 (inactive) |
| O=C(NCCN1C(=O)c2ccccc2C1(O)c1ccc(Cl)cc1)Nc1ccccc1 (configuration not stated) | 1.28 ± 0.1 | 0.219 ± 0.011 | 0.22 ± 0.02 | 0.841 ± 0.045 | 0.0475 ± 0.0035 | 0.0497 ± 0.0069 | 0.73 (active) |
| COC(CNC(=O)c1cccc(Cl)c1)c1ccccc1C (configuration not stated) | 0.774 ± 0.038 | 0.876 ± 0.092 | 0.958 ± 0.075 | 0.965 ± 0.059 | 1.22 ± 0.23 | 1.37 ± 0.34 | 0.999 (active) |
| COc1cc2c(cc1OC)C(=O)C(CC1CCN(Cc3ccccc3)CC1)C2.Cl (configuration not stated) | 0.127 ± 0.011 | 0.947 ± 0.072 | 1.46 ± 0.14 | 0.791 ± 0.067 | 1.15 ± 0.25 | 1.29 ± 0.22 | 0.959 (active) |
